# Unmarked numbers belong to inactive results. Records with an inconclusive call do not appear. Where a call stands in place of a potency, no number is given. The source made the active and inactive calls. Unless noted, calls follow the shape of the dose curve; as a rule, active = well fitted curve in the direction sought with a large enough effect in the repeat runs; inconclusive = weak or mixed curves; inactive = no such curve, though single readings can be large; an effect the other way counts as inactive or inconclusive.
# How the values were obtained:
# [1] = qHTS assay to identify small molecule antagonists of the estrogen related receptor (ERR) signaling pathway from Tox21 library - cell viability counter screen (AID 1224834); also: nearly all actives have a fitted effect of over 30% in size; also: potency is read from the fitted curve at half-maximal effect
# Summary of the method: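 Fluorescence from CellTiter-Fluor gives the viability read-out, taken 30 min after reagent addition. Before that, ERR cells seeded 6 h earlier were incubated with compounds for 17.5 h at 37 C.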
# [2] = molecular target: Luciferin 4-monooxygenase (Photinus pyralis) (UniProt P08659); test: qHTS assay to identify small molecule inhibitors of firefly luciferase (AID 1224835); also: nearly all actives have a fitted effect of over 25% in size; also: potency is read from the fitted curve at half-maximal effect
# Sequence of Luciferin 4-monooxygenase (Photinus pyralis) (P08659 whole entry, looked up): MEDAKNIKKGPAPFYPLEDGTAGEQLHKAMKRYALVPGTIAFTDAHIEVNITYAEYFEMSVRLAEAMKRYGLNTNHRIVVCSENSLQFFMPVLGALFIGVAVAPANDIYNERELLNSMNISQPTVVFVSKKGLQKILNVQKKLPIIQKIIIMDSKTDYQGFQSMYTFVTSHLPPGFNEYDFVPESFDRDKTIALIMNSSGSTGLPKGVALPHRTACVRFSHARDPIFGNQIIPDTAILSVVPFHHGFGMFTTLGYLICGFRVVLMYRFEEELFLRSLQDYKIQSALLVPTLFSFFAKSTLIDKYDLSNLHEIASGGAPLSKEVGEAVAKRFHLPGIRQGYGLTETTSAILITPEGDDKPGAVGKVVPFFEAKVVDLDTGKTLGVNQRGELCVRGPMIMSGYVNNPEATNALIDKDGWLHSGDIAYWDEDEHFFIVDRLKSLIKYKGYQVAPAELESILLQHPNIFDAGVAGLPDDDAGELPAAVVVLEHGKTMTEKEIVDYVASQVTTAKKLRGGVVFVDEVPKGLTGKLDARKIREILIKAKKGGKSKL
# Summary of the method: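 Biochemical qHTS: compounds run as interplate titrations against purified firefly enzyme, with D-luciferin and ATP each at its KM concentration. Light output recorded by CCD imaging.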
# [3] = qHTS assay to identify small molecule agonists of the constitutive androstane receptor (CAR) signaling pathway - cell viability counter screen (AID 1224836); also: nearly all actives have a fitted effect of over 45% in size; also: potency is read from the fitted curve at half-maximal effect
# Summary of the method: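 23 h treatment, 37 C, 5% CO2. Cell line: HepG2 stably expressing hCAR with a CYP2B6-2.2kb construct. Co-treatment: PK11195, 0.75 uM final. Read-out: CellTiter-Fluor fluorescence intensity.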
# [4] = qHTS assay to identify small molecule antagonists of the constitutive androstane receptor (CAR) signaling pathway - cell viability counter screen (AID 1224837); also: nearly all actives have a fitted effect of over 45% in size; also: potency is read from the fitted curve at half-maximal effect
# Summary of the method: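 HepG2-CYP2B6-hCAR cells, 2500/well, 4 hr pre-incubation; compound titration, 15 conc.; CITCO 50 nM final; 23 hr, 37 C/5% CO2; CellTiter-Fluor, fluorescence intensity.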
# [5] = molecular target: Nuclear receptor subfamily 1 group I member 3 (Homo sapiens) (UniProt Q14994); test: qHTS assay to identify small molecule antagonists of the constitutive androstane receptor (CAR) signaling pathway (AID 1224838);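 also: HepG2 cells stably expressing hCAR with CYP2B6 luciferase reporter stimulated by CITCO; nearly all actives have a fitted effect of over 40% in size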
# Sequence of Nuclear receptor subfamily 1 group I member 3 (Homo sapiens) (Q14994 whole entry, looked up): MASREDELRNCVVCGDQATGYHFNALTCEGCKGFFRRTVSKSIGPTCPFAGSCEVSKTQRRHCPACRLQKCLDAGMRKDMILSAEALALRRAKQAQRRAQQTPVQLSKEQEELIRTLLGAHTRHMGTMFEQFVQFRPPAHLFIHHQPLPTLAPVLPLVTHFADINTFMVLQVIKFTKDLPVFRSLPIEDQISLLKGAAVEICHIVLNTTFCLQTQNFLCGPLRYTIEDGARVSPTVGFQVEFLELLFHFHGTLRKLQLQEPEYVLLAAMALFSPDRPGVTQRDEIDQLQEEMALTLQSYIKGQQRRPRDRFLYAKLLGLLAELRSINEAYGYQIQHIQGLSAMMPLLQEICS
# Summary of the method: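 HepG2-CYP2B6-hCAR cells; 4 h pre-incubation; cpd (15 conc) + CITCO 50 nM final; 24 h, 37 C/5% CO2; ONE-Glo, luminescence.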
# [6] = molecular target: Nuclear receptor subfamily 1 group I member 3 (Homo sapiens) (UniProt Q14994); test: qHTS assay to identify small molecule agonists of the constitutive androstane receptor (CAR) signaling pathway (AID 1224839);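 also: HepG2 cells stably carrying human CAR and a CYP2B6 luciferase reporter; nearly all actives have a fitted effect of over 15% in size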
# Summary of the method: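 Compounds tested at 15 concentrations on HepG2 cells stably harbouring hCAR and CYP2B6-2.2kb reporter constructs, co-treated with PK11195 (0.75 uM final), 24 h at 37 C; luminescent reporter signal quantified.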
# [7] = molecular target: Thyrotropin receptor (Homo sapiens) (UniProt P16473); test: qHTS assay to identify small molecule agonists of the thyroid stimulating hormone receptor (TSHR) signaling pathway (AID 1224843; calls by dose curve; also: nearly all actives have a fitted effect of over 45% in size)
# Sequence of Thyrotropin receptor (Homo sapiens) (P16473 whole entry, looked up): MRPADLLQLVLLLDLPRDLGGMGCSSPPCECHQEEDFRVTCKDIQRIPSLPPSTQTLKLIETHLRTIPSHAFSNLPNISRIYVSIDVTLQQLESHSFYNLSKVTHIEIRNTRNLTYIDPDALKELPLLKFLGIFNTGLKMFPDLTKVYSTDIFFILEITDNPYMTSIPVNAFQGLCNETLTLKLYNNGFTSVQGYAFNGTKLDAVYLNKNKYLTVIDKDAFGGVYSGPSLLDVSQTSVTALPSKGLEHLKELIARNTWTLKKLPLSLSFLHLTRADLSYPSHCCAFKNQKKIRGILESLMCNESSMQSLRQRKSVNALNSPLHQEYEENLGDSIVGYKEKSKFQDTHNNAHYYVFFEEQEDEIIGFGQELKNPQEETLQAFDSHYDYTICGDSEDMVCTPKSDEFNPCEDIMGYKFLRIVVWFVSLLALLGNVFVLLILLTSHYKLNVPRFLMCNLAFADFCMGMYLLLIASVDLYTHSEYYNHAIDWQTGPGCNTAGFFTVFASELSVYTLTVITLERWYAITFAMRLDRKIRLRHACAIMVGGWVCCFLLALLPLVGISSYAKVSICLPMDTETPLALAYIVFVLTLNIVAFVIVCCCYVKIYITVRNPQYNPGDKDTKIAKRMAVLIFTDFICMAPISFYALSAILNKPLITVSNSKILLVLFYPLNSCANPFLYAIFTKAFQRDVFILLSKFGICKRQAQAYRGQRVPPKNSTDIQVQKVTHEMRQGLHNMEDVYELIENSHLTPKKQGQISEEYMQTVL
# Summary of the method: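 Steps: seed 800 TSHR-HEK293 cells per well; add test compound and hold 30 min at ambient temperature; dispense cAMP-d2 then anti-cAMP cryptate; incubate 1 h at ambient; measure fluorescence intensity.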
# [8] = qHTS assay to identify small molecule agonists of the hypoxia (HIF-1) signaling pathway - cell viability counter screen (AID 1224844; calls by dose curve; also: nearly all actives have a fitted effect of over 50% in size)
# Summary of the method: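 ME-180 HRE-bla cells, 2,000/well, 0.5% dialyzed FBS; 5 hr settle, 17 hr compound at 37C/5% CO2; CCF4-AM reporter read first, then CellTiter-Glo luminescence after 30 min RT.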
# [9] = qHTS assay to identify small molecule agonists of H2AX (AID 1224845; active = well fitted activation curve with a large enough effect in the signal ratio in the repeat runs, not every such curve was filed as active; the % refers to the signal ratio)
# Summary of the method: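 Wild-type CHO-K1 cells, plated overnight, exposed 3hr at 37C to 15 concentrations (0.76% DMSO final). Lysed, then HTRF anti-pH2AX (S139) cryptate and anti-H2AX-d2 antibodies, 24 hr room temperature; 665/620 nm emission read.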
# [10] = qHTS assay to identify small molecule agonists of the hypoxia (HIF-1) signaling pathway (AID 1224846; active = well fitted activation curve with a large enough effect in the signal ratio in the repeat runs, not every such curve was filed as active; the % refers to the signal ratio)
# Summary of the method: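 Cell line: CellSensor HRE-bla ME-180; 2,000 cells/well; 0.5% dialyzed FBS; 5 h preincubation; DMSO compound pin transfer; 17 h, 37C, 5% CO2; CCF4-AM added; bla FRET signal scored for activation.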
# [11] = qHTS assay to identify small molecule agonists of H2AX - cell viability counter screen (AID 1224847; calls by dose curve; also: nearly all actives have a fitted effect of over 30% in size; also: potency is read from the fitted curve at half-maximal effect)
# Summary of the method: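 Compounds tested at 15 concentrations were incubated 3 hr at 37C with wild-type CHO-K1 cells; cellular ATP-based luminescence (CellTiter-Glo) indicated viability.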
# [12] = qHTS RealTime-Glo MT Cell Viability Assay in HepG2 cells - 24 hour (AID 1224867); also: nearly all actives have a fitted effect of over 50% in size
# Summary of the method: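 Viability was tracked continuously by NanoLuc luminescence from prosubstrate reduced by living HepG2 cells, at successive time points over 40 h of compound exposure. Cells with reagent were preincubated 5 h at 37 °C before compound addition.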
# [13] = A CellTox Green Cytotoxicity Assay to monitor cytotoxicity in HEK293 cells - 0 hour (AID 1224869); also: nearly all actives have a fitted effect of over 50% in size
# Summary of the method: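 Nonlytic real-time cytotoxicity: HEK293 + CellTox Green reagent plated, 5 h preincubation, pintool compound addition (23 nL in DMSO), 37 C for 40 h, fluorescence measured at successive time points.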
# [14] = qHTS RealTime-Glo MT Cell Viability Assay in HepG2 cells - 40 hour (AID 1224870); also: nearly all actives have a fitted effect of over 50% in size
# Summary of the method: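 HepG2 cells (600/well) mixed with RealTime-Glo MT reagent, settled 5 h at 37 C/5% CO2 before compound addition. Nonlytic NanoLuc luminescence from viable-cell prosubstrate reduction read repeatedly during 40 h treatment at 37 C.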
# [15] = qHTS assay to identify small molecule antagonists of the estrogen related receptor signaling pathway with the pleiotropic PPARgamma coactivator (PGC) from Tox21 10K library - cell viability counter screen (AID 1224840; active = well fitted cell-killing curve with a large enough effect in the repeat runs, not every such curve was filed as active; also: nearly all actives have a fitted effect of over 40% in size; also: potency is read from the fitted curve at half-maximal effect)
# Summary of the method: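 PGC/ERR cells, 2,000/well; 6 h pre-incubation 37 C/5% CO2; cpd in DMSO via pin tool; 17.5 h 37 C; CellTiter-Fluor, 30 min; fluorescence.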
# [16] = qHTS RealTime-Glo MT Cell Viability Assay in HEK293 cells - 32 hour (AID 1224868); also: nearly all actives have a fitted effect of over 50% in size; also: potency is read from the fitted curve at half-maximal effect
# Summary of the method: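 Viability tracked continuously by luminescence as live cells reduce a prosubstrate for NanoLuc; HEK293 cells preincubated 5 h, compound-treated at 37 C, and read at 0, 8, 16, 24, 32 and 40 h.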
# [17] = qHTS assay to identify small molecule agonists of the estrogen related receptor signaling pathway with the pleiotropic PPARgamma coactivator (PGC) from Tox21 10K library (AID 1224842); also: nearly all actives have a fitted effect of over 15% in size
# Summary of the method: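 PGC/ERR reporter cell line, 2,000 cells per well, incubated 6 h at 37 C before 23 nL compound in DMSO was added. After 18 h at 37 C, One-Glo luminescence read following 30 min at room temperature.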
# [18] = qHTS assay to identify small molecule antagonists of the estrogen related receptor (ERR) signaling pathway from Tox21 library (AID 1224848); also: nearly all actives have a fitted effect of over 50% in size; also: potency is read from the fitted curve at half-maximal effect
# Summary of the method: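 Luminescent reporter read-out (ONE-Glo) from NTP's ERR cell line after 18 h treatment at 37 C with DMSO-dissolved Tox21 compounds; cells pre-plated 6 h beforehand at 2,000 per well.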
# [19] = qHTS assay to identify small molecule antagonists of the estrogen related receptor signaling pathway with the pleiotropic PPARgamma coactivator (PGC) from Tox21 10K library (AID 1224841; call rule not given here)
# Summary of the method: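 PGC/ERR cell line, 2,000 cells/well; 6 h pre-incubation 37 C/5% CO2; compounds (DMSO) pinned in; 18 h, 37 C; One-Glo, 30 min RT; luminescence.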
# [20] = qHTS assay to identify small molecule agonists of the estrogen related receptor (ERR) signaling pathway from Tox21 library (AID 1224849; calls by dose curve; also: nearly all actives have a fitted effect of over 15% in size); details: ERR reporter cell line, ONE-Glo luciferase, 18 h; at 92.4 µM (top of the series) unless noted
# Summary of the method: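 ERR cells, 6 h pre-incubation 37 C/5% CO2; cpd in DMSO pinned; 18 h 37 C; ONE-Glo added, 30 min RT; luminescence read. Agonist mode, qHTS.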
SMILES,Potency [1],Potency [2],Potency [3],Potency [4],Potency [5],Potency [6],Potency [7],Potency [8],Potency [9],outcome [10],Potency [11],Potency [12],Potency [13],Potency [14],Potency [15],Potency [16],Potency [17],Potency [18],Potency [19],"activity change, positive = activation [20]"
C=CCOC(=O)/C=C\C(=O)OCC=C,inactive,inactive,inactive,inactive,inactive,inactive,inactive,inactive,inactive,inactive,inactive,inactive,inactive,inactive,–,–,–,–,–,–
O=C(O)c1cccnc1C(=O)O,inactive,inactive,inactive,inactive,–,–,inactive,inactive,inactive,–,inactive,inactive,inactive,inactive,inactive,inactive,–,–,–,–
O=C(/C=C/c1ccccc1)OCCCc1ccccc1,inactive,17.8 µM (active),inactive,inactive,–,inactive,inactive,inactive,inactive,inactive,inactive,inactive,inactive,inactive,inactive,inactive,inactive,inactive,–,–
CCC(C(=O)OCCN(CC)CC)c1ccccc1 (stereo unspecified),inactive,inactive,inactive,inactive,inactive,inactive,inactive,inactive,inactive,–,inactive,inactive,inactive,inactive,–,inactive,–,–,–,–
CCOC(=O)OCC,inactive,inactive,inactive,inactive,–,–,inactive,inactive,–,inactive,inactive,inactive,–,inactive,inactive,inactive,–,–,–,–
CC(=O)[C@H]1CC[C@H]2[C@@H]3C[C@H](C)C4=CC(=O)CC[C@]4(C)[C@H]3[C@@H](O)C[C@]12C,inactive,inactive,inactive,inactive,–,–,inactive,inactive,inactive,inactive,inactive,inactive,inactive,inactive,inactive,–,inactive,26.6 µM (active),inactive,-35.5% [at 42.5 µM]
COc1ccccc1N=Nc1c(S(=O)(=O)O)cc2cc(S(=O)(=O)O)cc(NC(C)=O)c2c1O,25.7 µM (active),29.8 µM (active),25.7 µM (active),25.7 µM (active),–,inactive,–,inactive,–,inactive,42.3 µM (active),inactive,inactive,inactive,25.7 µM (active),inactive,inactive,–,–,-27.5%
CC(C)(O)c1ccccc1CC[C@@H](SCC1(CC(=O)O)CC1)c1cccc(/C=C/c2ccc3ccc(Cl)cc3n2)c1,inactive,inactive,inactive,inactive,–,–,inactive,inactive,inactive,inactive,inactive,inactive,inactive,inactive,inactive,inactive,inactive,inactive,inactive,1.93% [at 42.5 µM]
C=CC(=O)NCOCC(C)C,inactive,inactive,inactive,inactive,–,–,inactive,inactive,inactive,inactive,inactive,inactive,inactive,inactive,inactive,inactive,–,–,–,–
CCOC(=O)C(C)Oc1ccc(Oc2nc3ccc(Cl)cc3o2)cc1 (stereo unspecified),inactive,39.9 µM (active),inactive,inactive,inactive,–,–,inactive,inactive,inactive,inactive,–,–,–,inactive,49 µM (active),inactive,inactive,–,-11.6%
CC(C)CCCC(=O)O,inactive,inactive,inactive,inactive,–,–,–,inactive,inactive,inactive,inactive,inactive,inactive,inactive,inactive,inactive,inactive,inactive,inactive,0.997%
CC(C)=CC=O,inactive,inactive,inactive,inactive,–,–,–,inactive,–,inactive,inactive,inactive,inactive,inactive,inactive,inactive,–,–,–,–
CCn1cc(C(=O)O)c(=O)c2cc(F)c(N3CCNCC3)nc21,inactive,inactive,inactive,inactive,–,–,inactive,inactive,inactive,–,inactive,inactive,inactive,inactive,inactive,inactive,–,–,–,–
CC(=O)OCC(=O)[C@@]12OC(C)(C)O[C@@H]1C[C@H]1[C@@H]3C[C@H](F)C4=CC(=O)C=C[C@]4(C)[C@@]3(F)[C@@H](O)C[C@@]12C,inactive,inactive,inactive,inactive,inactive,–,inactive,inactive,inactive,inactive,inactive,inactive,inactive,inactive,inactive,–,–,–,–,–
CCC1(C)CC(=O)NC1=O (stereo unspecified),inactive,inactive,inactive,inactive,–,–,–,inactive,inactive,–,inactive,inactive,inactive,inactive,inactive,inactive,–,–,–,–
